Compounds with a hit are over-represented: about 4.8% of the library has one in this group of screens.
NF-kB expr up: NF-kB expression increase, human neuronal cells. NF-kB reporter expression; hits give high values. AID 1239. fold change at 12.5 µM. 190,000 tested, 1.6% active; in the data active = fold change above about 3.3
Hsp70 activator: transcriptional activators of Hsp70; activation, % at 10 µM; HeLa Hsp70 promoter luciferase reporter, luminescence; scaled: vehicle 0, proteasome-inhibitor control 100%; 200,000 tested, 0.04% active;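 active = activation above the mean across all tested compounds plus 3 SD, cutoff set per campaign, cut at about 5.5% in these data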;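 note: 100% = MG132 at 30 µM as the positive control and 0% = DMSO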
STAT1 activator: STAT1 signaling activation; AID 932; 200,000 tested, 2.6% active; NIH 3T3 STAT1-luciferase reporter, IFN-gamma, luminescence; 100% = IFN-gamma alone, no compound; activation (% of control), % at 5.5 µM;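 active = activation above the screen-wide mean activation plus 3 SD, cut at about 130% in these data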;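 note: raw ratio to IFN-gamma control signal so 100% means no change and 0% no light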
APP 5'UTR act: APP 5'UTR luciferase reporter activation. SH-SY5Y APP 5'UTR luciferase reporter, luminescence; zero percent = DMSO vehicle wells. activation, % at 2 µM. 190,000 tested, 1% active;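 active = activation above a set limit, based on mean plus 3 SD of controls, cut at about 140% in these data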
APP 5UTR inh: APP translation inhibition; SH-SY5Y APP 5'UTR-luciferase reporter, luminescence; inhibition, % at 2 µM; 190,000 tested, 0.82% active; AID 1285;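 active = inhibition above a set limit, derived from the sample mean plus 3 SD, cut at about 45% in these data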
Wee1 stabilizer: blocks degradation of human Wee1 kinase. reporter increase, % at 5 µM. 220,000 tested, 1.2% active. P30291. HeLa Luc-Wee1K328M stability, luciferase luminescence; 100% = proteasome inhibitor MG132 effect;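 active = activation above the mean of all tested compounds plus 3 SD, set per screening run, cut at about 8.8% in these data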;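 note: cells exposed to compound for 20 h before luminescence read; 0% = DMSO alone and 100% = MG132 at 30 µM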
Target sequence (P30291 whole entry K328M): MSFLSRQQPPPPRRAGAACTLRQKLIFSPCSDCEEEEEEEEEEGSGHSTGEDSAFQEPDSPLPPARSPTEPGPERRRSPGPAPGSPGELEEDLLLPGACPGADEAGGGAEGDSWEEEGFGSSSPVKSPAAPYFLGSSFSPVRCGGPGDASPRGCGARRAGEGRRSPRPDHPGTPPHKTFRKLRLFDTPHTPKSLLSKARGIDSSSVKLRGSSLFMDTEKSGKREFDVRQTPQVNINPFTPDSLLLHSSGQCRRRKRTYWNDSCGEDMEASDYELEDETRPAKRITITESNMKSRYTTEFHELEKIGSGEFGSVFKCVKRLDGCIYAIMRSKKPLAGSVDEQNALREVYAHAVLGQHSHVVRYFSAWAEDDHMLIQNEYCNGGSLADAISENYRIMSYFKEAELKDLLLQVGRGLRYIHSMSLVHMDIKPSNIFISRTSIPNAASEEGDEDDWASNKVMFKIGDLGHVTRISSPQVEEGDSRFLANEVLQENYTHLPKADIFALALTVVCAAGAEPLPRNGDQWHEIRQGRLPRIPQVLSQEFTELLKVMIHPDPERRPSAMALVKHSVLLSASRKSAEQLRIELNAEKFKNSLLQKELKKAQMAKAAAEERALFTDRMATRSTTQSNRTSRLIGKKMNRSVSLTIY
* hit, by the source's call; / = no result shown.

SMILES	NF-kB expr up	Hsp70 activator	STAT1 activator	APP 5'UTR act	APP 5UTR inh	Wee1 stabilizer
CN(c1ccccc1)S(=O)(=O)c1ccc(NC(=O)c2ccco2)cc1	0.94	-0.2	132.2*	9.5	-9.5	-1.8
Cc1cccc(NC(=O)c2cc3ccccc3o2)c1	6.7*	0.1	136.1*	177.8*	-177.8	2.6
Cc1nc(SCC(=O)Nc2nc3ccccc3s2)c(C#N)c(C)c1C	0.13	-0.7	48.5	-64.1	64.1*	-5.2
COc1cc2c(C(=O)OCCN(C)C)c(CSc3ccccc3)n(C)c2cc1Br	1.07	-0.4	104.0	-0.5	0.5	10.4*
O=C(N/N=C/c1ccccn1)c1ccc([N+](=O)[O-])cc1	1.49	-0.3	132.7*	15.9	-15.9	8.4
CC(C)(C)OC(=O)N1CCCN(C(=O)Nc2ccccc2)CC1	/	/	/	/	/	2.7
CC(=O)c1cccc(NC(=O)CSc2ccc(-c3ccc4c(c3)OCO4)nn2)c1	1.53	-0.3	97.2	28.8	-28.8	-1.1
c1ccc(CSc2ccc(-c3ccccn3)nn2)cc1	6.53*	-0.2	105.7	138.6*	-138.6	5.7
Cc1ccc(F)cc1NC(=O)CCC(=O)c1cccs1	1.16	-0.3	99.4	9.6	-9.6	-0.3
CCOC(=O)c1ccc(S(=O)(=O)N2CCC(C(=O)OCC)CC2)cc1	0.99	0.2	98.2	-0.6	0.6	-1.6
CCCN1C(=O)C(O)(C2CC(=O)CC(C)(C)O2)c2ccccc21 (configuration not stated)	1.03	-0.3	99.2	-2.4	2.4	2.2
C(=N\n1cnnc1)/c1cccs1	1.09	0.1	100.8	41.3	-41.3	-3.5
CN(C)c1nc2sc3c(c2c(=O)n1C)CC(C)(C)OC3	1.56	-0.3	105.1	15.3	-15.3	-2.4
COc1ccc(/C=C/C(=O)c2ccc(NC(=O)c3cccs3)cc2)cc1OC	0.98	-0.1	107.5	44.0	-44.0	9.2*
COc1ccc(OC)c(NC(=O)c2nc3ccccc3s2)c1	0.9	-0.3	120.8	39.4	-39.4	5.7
O=c1cc(O)c(-c2ccccc2Cl)c(Cl)[nH]1	0.96	-0.2	97.3	-2.0	2.0	1.0
CCC1N=C(SC)NC(C)=C1C(=O)c1ccccc1 (configuration not stated)	1.18	-0.1	101.3	-4.7	4.7	-0.1
Brc1ccc(/C=N/n2cnnc2)s1	/	/	/	/	/	-3.4
Cc1ccc(NC(=O)C2CCN(S(=O)(=O)c3c(C)n[nH]c3C)CC2)nc1	0.95	-0.2	100.7	1.9	-1.9	10.5*
Clc1ccc(C2=Nc3cc(Cl)ccc3OC2)cc1	3.37*	0.2	135.4*	61.3	-61.3	7.2
CCOC(=O)c1ccc(NC(=O)Nc2cccc(C)n2)cc1	1.31	-0.1	114.3	33.0	-33.0	6.6
CCOC(=O)c1ccc(N2C(=O)C(O)=C(C(C)=O)C2c2ccccc2)cc1 (configuration not stated)	1.38	-0.1	104.8	13.4	-13.4	-0.6
Nc1ccc(C(=O)Nc2nccs2)cc1	2.18	0.2	126.7	25.9	-25.9	1.7
Cc1csc(NC(=O)CCc2c(C)nc3cc(-c4ccc(Cl)cc4)nn3c2C)n1	0.79	-0.4	104.9	-53.7	53.7*	0.1
O=C(Cc1nnc(NC(=O)Nc2ccccc2F)s1)NCc1ccccc1	/	/	/	/	/	2.7
SMILES	NF-kB expr up	Hsp70 activator	STAT1 activator	APP 5'UTR act	APP 5UTR inh	Wee1 stabilizer
CCc1ccc(C(=O)Nc2cc3c(cc2Cl)OCCCO3)cc1	4.57*	0.2	149.6*	89.1	-89.1	1.7
O=[N+]([O-])c1ccc2c(c1)C(O)n1nc(-c3ccc(Cl)cc3Cl)nc1S2 (configuration not stated)	0.87	-0.3	93.7	4.0	-4.0	12.8*
Cc1ccccc1NC(=O)Cn1nnc(-c2ccc(CN3CCC(C)CC3)cc2)n1	/	/	/	/	/	-1.3
COC(=O)CCc1sc(Nc2ccccc2)nc1-c1ccc(OC)cc1	0.96	0.0	138.3*	44.3	-44.3	-0.4
O=C(c1ccco1)N1CCN(Cc2nc(Cc3ccccc3)no2)CC1	1.11	0.8	109.9	22.1	-22.1	5.5
N#C/C(=C\c1ccccc1)c1ccccn1	1.88	0.0	130.4*	45.5	-45.5	2.1
Cc1ccc(N=Nc2ccc(O)c3ncccc23)cc1	1.02	0.1	102.7	-78.2	78.2*	-3.9
Cc1ccc(NC(=O)c2c(Cl)nc3ccccn23)cc1	1.22	-0.1	139.4*	102.8	-102.8	-0.7
Cc1ccc(C(=O)OCC(=O)Nc2ccccc2)cc1NC(=O)c1ccco1	1.34	-0.2	110.3	12.3	-12.3	-0.2
Cc1cccc(NC(=O)Nc2cccc(F)c2)n1	2.47	-0.1	124.6	20.2	-20.3	2.2
O=c1[nH]ncc(N/N=C\c2ccc(O)cc2O)c1Cl	1.11	-0.4	101.1	-3.1	3.1	-3.0
O=C(O)c1nsc(Cl)c1Cl	1.52	-0.1	102.5	6.6	-6.6	1.8
CCCC(=O)Nc1nc2ccc(C(=O)OCC)cc2s1	2.27	0.4	126.9	60.8	-60.8	0.6
CN1CCC(=C2c3ccccc3C=Cc3ccccc32)CC1	0.99	-0.4	94.1	1.8	-1.8	9.7*
COc1ccc(N/N=C(\C#N)C(=N)N2CCCCC2)cc1	/	/	/	/	/	-0.2
CC1=CN2C(=N)/C(=C/c3ccc(Sc4ccc(Cl)cc4)o3)C(=O)N=C2S1	1.17	-0.3	103.7	-8.1	8.1	0.2
CNC(=S)N1N=C(c2ccccc2)CC1c1ccccc1Cl (configuration not stated)	1.49	0.1	107.1	-6.2	6.2	1.6
CC(C)c1ccccc1NC(=S)NC1CCCCC1	1.31	-0.1	94.5	-12.2	12.2	-1.1
CCOC(=O)c1c(NC(C)=O)sc2c(O)cccc12	1.13	-0.3	100.0	-44.5	55.3*	-4.8
CCC(=O)Nc1cccc(NC(=O)c2cc3ccccc3o2)c1	2.88	0.8	147.6*	88.7	-88.7	0.9
CCOC(=O)c1sc(=NC(=O)c2ccccc2)n(C)c1C	6.71*	0.0	137.8*	180.5*	-180.6	0.0
CCNC(=S)NNC(=O)c1cc(-c2ccc(OCC)cc2)nc2ccccc12	5.5*	-0.7	22.3	126.8	-126.8	-3.5
N/C(=N\OC(=O)c1ccccc1Cl)c1ccccc1	7.68*	0.0	100.4	166.1*	-166.1	-0.8
Cc1cc(C)nc(Nc2n[nH]c(-c3ccc(N)cc3)n2)n1	3.17	0.4	156.3*	/	/	7.2
CC1(C)CC(=O)c2cc(N=C/C(C(=O)c3ccccc3)=C(\O)c3ccccc3)c(=O)oc2C1	1.29	-0.1	132.5*	37.7	-37.7	7.2

Bioassay records from PubChem BioAssay.
